Screens from PubChem.
CHT allo act: human CHT allosteric activation; B-score at 10 µM; hit rate 0.49% among 310,000; CHT-expressing cells, membrane potential dye, choline EC20; stronger effect = higher value; LV-AA mutant CHT in HEK293 cells; Q9GZV3;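 active = initial fluorescence not abnormally high and integrated response B-score, plate-corrected, over 3 SD above library mean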
TMEM16A act: activates or potentiates the mouse TMEM16A chloride channel | B-score at 10 µM | hit rate 0.3% among 340,000 | AID 623877 | HEK293 TMEM16A/YFP-H148Q/I152L, iodide quench fluorescence; stronger effect = lower value | Q8BHY3;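 active = fluorescence-ratio B-score plate-corrected deviation score at least 3 library SD below zero, with starting fluorescence score within 5 deviations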;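 note: channel opened by trigger with iodide after compound preincubation; score built on the fluorescence ratio of max minus min over baseline; more negative score means more quench and so TMEM16A activation or potentiation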
CHT block: inhibitors of human choline transporter CHT | Q9GZV3 | CHT-expressing cells, membrane potential dye, choline response; stronger effect = lower value | hit rate 0.86% among 310,000 | B-score at 10 µM;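 active = B-score over 3 SD under the library average, and starting fluorescence ratio not unusually high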;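 note: choline stimulus applied at its EC90 after an EC20 pre-addition; B-score computed on integrated fluorescence ratio after choline addition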
TMEM16A inh: mouse TMEM16A channel inhibition, primary screen; Q8BHY3; HEK293 TMEM16A/YFP iodide influx fluorescence, ionomycin; normalized B-score (activity score, 25-100; higher = stronger inhibition) at 10 µM; hit rate 1.2% among 310,000;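 active = ratio plate-corrected score three or more library SD toward inhibition, starting fluorescence score within five deviations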;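 note: score derived from kinetic fluorescence span divided by baseline fluorescence per well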
* marks the source's active call; other numbers are inactive results; i = inactive; . = not tested or not shown. Rows were chosen to be rich in hits. Some 2.3% of all compounds tested hit in one or more screens of this group.

SMILES | CHT allo act | TMEM16A act | CHT block | TMEM16A inh
Cc1cc2n(n1)C(c1cn(-c3ccccc3)nc1C)Nc1ccccc1-2 (centres undefined) | i | i | i | i
O=C1c2ccccc2C(=O)N1CCc1nc(-c2ccccn2)no1 | i | i | i | 25*
CCC1(C(=O)OC)NC(c2ccco2)C2C(=O)N(c3ccccc3)C(=O)C21 (centres undefined) | i | -4.77* | i | i
CN(CC(=O)Nc1cccc(F)c1)C(=O)c1ccc(N2CCCCCC2)c([N+](=O)[O-])c1 | i | i | i | i
Cc1ccc(NC(=O)CSc2ncnc3ccccc23)cc1S(=O)(=O)N1CCOCC1 | i | i | i | 25*
CC1=C(C(=O)NC(C)c2ccccc2)C2(CCC(C)CC2)OC1=O (centres undefined) | i | i | i | i
O=C(Nc1ccc(Cl)c([N+](=O)[O-])c1)C(Sc1ccccc1)c1ccccc1 (centres undefined) | i | i | i | 100*
CN(Cc1cccc(-n2cccn2)c1)C(=O)CCc1nnc(C2CCCCC2)o1 | i | -6.37* | i | i
CCOC(=O)N1CCN(C(=S)Nc2ccc3nc(N4CCN(CC)CC4)cc(C)c3c2)CC1 | i | i | -8.34* | i
CNc1nnc(SCC(=O)c2cc(C)n(C3CC3)c2C)s1 | . | i | . | .
CCOC(=O)c1c(NC(=S)Nc2ccccc2)sc2c1CCN(CCc1ccccc1)C2 | i | . | i | i
COc1ccc(S(=O)(=O)N(Cc2ccc(OC)c(OC)c2)Cc2ccco2)cc1 | i | i | i | 25*
O=c1cc(-c2c(F)c(F)c(F)c(F)c2F)oc2c(F)c(F)c(F)c(F)c12 | i | . | i | 25*
O=C(C1=C[C@H](C2CC2)C[C@H](OCc2ccc(CO)cc2)O1)N1CCN(Cc2ccc3c(c2)OCO3)CC1 | i | i | -5.26* | i
CCN(CC)CCCNC(=O)CCC(=O)Nc1ccc2nc(N3CCCCC3)cc(C)c2c1 | i | i | i | i
O=c1[nH]c(N2CCN(Cc3ccccc3)CC2)nc2c1CCC2 | i | i | i | i
O=C(NCCOc1ccc(F)cc1)c1ccccc1SCc1ccccc1 | i | i | i | 25*
O=C(Nc1ccc(Br)cc1)c1ccc(N2C(=O)C3CC=CCC3C2=O)cc1 (centres undefined) | i | i | i | i
CCn1c(CNC(=O)Cc2ccc(OC)cc2)nnc1SCC(=O)c1ccccc1 | . | -34.7* | . | .
CCCNC(=O)c1ccc(N2CCC3(CC2)CC(c2ccccc2)=NO3)c([N+](=O)[O-])c1 | i | i | i | i
COC(=O)c1c(NC(=O)CN2CCC3(O)CCCCC3C2c2cc(OC)ccc2OC)sc(C)c1C (centres undefined) | i | i | i | i
COc1ccc(C(=O)NC(Cn2ccnc2)C(C)(C)C)cc1OC1CCN(C(C)C)CC1 (centres undefined) | i | i | -8.71* | i
N#CCOc1coc(CN2CCN(c3cccc(Cl)c3)CC2)cc1=O | i | i | i | i
O=P(CCCCCCCCCP(=O)(c1ccccc1)c1ccccc1)(c1ccccc1)c1ccccc1 | i | i | i | 100*
CCN(CC)c1ccc(N/C(N)=N/c2nc(C(F)(F)F)cc(=O)[nH]2)cc1 | i | i | i | i
SMILES | CHT allo act | TMEM16A act | CHT block | TMEM16A inh
Cn1cncc1C#Cc1ccc2cc(C(C)(C)O)oc(=O)c2c1 | . | -11* | . | .
CCN(CC)S(=O)(=O)c1cccc(-c2nnc(SCCCC(=O)c3ccc(F)cc3)o2)c1 | i | -4.6* | i | i
Cc1cc(C(=O)OCC(=O)Nc2cccc(S(=O)(=O)N3CCOCC3)c2)c(C)o1 | i | -6.25* | i | i
COc1ccccc1C(=O)N1CCN(Cc2ccc3c(c2)OCO3)CC1 | i | -14.4* | i | i
O=C(O)C(C(O)c1ccccc1)[n+]1ccccc1 (centres undefined) | i | -20.2* | i | i
Cc1cc2nccc(-c3ccc(Cl)c([N+](=O)[O-])c3)n2n1 | i | i | i | i
CCOC(=O)C1(CCCCCCOc2ccc(Cl)cc2)CO1 (centres undefined) | i | . | i | 25*
COc1cccc(CN2CCNC(=O)C2CC(=O)N(Cc2cnn(C)c2)C(C)C)c1 (centres undefined) | i | -7.55* | i | i
Cc1ccc(C(=O)CSc2cc(C)nc(SCC(=O)c3ccccc3)n2)cc1 | i | i | i | i
Cc1nn(C)c(C)c1-c1c(C#N)c(N)nc2c1CCCCCC2 | i | -6.13* | i | i
CSC1=NSC2=NC(=O)/C(=C\c3cccs3)C(=N)N12 | i | i | i | 100*
CC(C)(C)C(=O)Nc1cc(C(F)(F)F)ccc1N1CCOCC1 | i | i | i | i
